In PubChem BioAssay AID588856 (National Center for Advancing Translational Sciences (NCATS), 2011):
“And” between values parts separate entries of the source, which are not always exact repeats. Equal values may be shown once. The whole screen tested about 410,000 compounds, of which about 3,100 (0.76%) were called active. Calls come from the whole dose curve; as a rule, active = well fitted cell-killing curve with a large enough effect; inactive = no such curve, though single readings can be large or run the other way. The sample as a whole holds a higher share of actives than the screen did. Some compounds were tested as several samples or in several runs, with calls that do not always agree.

Test: qHTS for Inhibitors of TGF-b: Cytotox Counterscreen
Conditions: HepG2 CAGA-GFP viability, ATP luminescence, 18 h; series mostly up to 46.1 µM; activity change, negative = cytotoxicity: at the top concentration
How it was run: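 CellTiter-Glo luminescence gave cytotoxicity after 18 hours at 37 degrees C. The cells were HepG2 CAGA-GFP in 1% FBS DMEM, stimulated with 500 pg/mL TGF-beta after compound addition. %Activity was normalised to no-cell wells (complete cell-killing) and DMSO (no toxicity), and curves were fitted and classified.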
Potency is the fitted concentration of half-maximal effect.

| SMILES | activity change, negative = cytotoxicity | Potency |
| --- | --- | --- |
| COc1ccc(Cl)cc1NC(=O)C(C)Sc1nc2c(c(=O)[nH]1)CCCC2 (stereo not drawn) | -11.4% (inactive) | – |
| CCN(Cc1ccccc1)Cc1c(O)ccc2c(=O)c(-c3ccc(Cl)cc3Cl)coc12 | -1.33% (inactive) | – |
| COc1ccc(CCNC(=O)c2cc(=O)c3c(C)cc(C)cc3o2)cc1OC | 7.77% (inactive) | – |
| O=C(c1ccc(CN2CCOCC2)cc1)N1CCN(c2ccccc2F)CC1 | – | 3.16 µM (active) |
| COc1ccc(C(=O)COC(=O)C(O)c2ccccc2)c(OC)c1 (stereo not drawn) | -6.27% (inactive) | – |
| Cc1ccc(NS(=O)(=O)c2ccc(F)cc2)nc1 | -17% (inactive) | – |
| CCCn1c(SCC(=O)c2ccc3c(c2)OCCO3)nnc1C(C)C | – | 10 µM (active) |
| Cc1cccc(C)c1-n1ncc(C(=O)NCCCN2CCCCC2)c1C1CCN(C(=O)OC(C)(C)C)CC1 | -1.11% (inactive) | – |
| COc1ccccc1-c1noc(-c2ccc(NCc3ccccc3)c([N+](=O)[O-])c2)n1 | 3.13% (inactive) | – |
| CCOc1ccc(NC(=O)c2cc(S(=O)(=O)N3CCCC3)c[nH]2)cc1 | -5.65% (inactive) | – |
| COC(=O)c1ccc(-c2nc3cc(NC(C)=O)ccc3o2)cc1 | -1.18% (inactive) | – |
| COc1ccc(-n2c(=O)c3c(c4cc(OC)ccc4n3C)n(Cc3cccc(C)c3)c2=O)cc1 | -0.731% (inactive) | – |
| COc1cc(OC)c(OC)cc1/C=C1\C=Cc2ccccc21 | -29.7% (inactive) | – |
| Cc1ccc(CNC(=O)C2(C(F)(F)F)C/C(=C\CCO)CCCO2)o1 (stereo not drawn) | -11.9% (inactive) | – |
| CCCc1nc2scc(-c3ccc(C)cc3)c2c(=O)n1N | 26.8% (inactive) | – |
| N#Cc1cc2[nH]c(=O)c(=O)[nH]c2cc1[N+](=O)[O-] | -56.5% (inactive) | – |
| CCCc1cc(-c2nc(-c3ccc(C)cc3)cs2)ccn1 | – | 10 µM (active) |
| Cc1ccc(S(=O)(=O)N(C)C)cc1NC(=O)c1ccccc1Br | -0.551% (inactive) | – |
| CC(C)S(=O)(=O)c1oc(-c2ccc(F)cc2)nc1S(=O)(=O)c1ccc(F)cc1 | – | 2 µM (active) |
| OCC(O)C(O)C(O)C(O)C=Nc1ccc(/C=C/c2ccnc3ccccc23)cc1 (stereo not drawn) | -37% (inactive) | – |
| CCC1CCCCN1CCCNC(=O)c1cc2c(Cl)nc3ccccc3c2s1 (stereo not drawn) | – | inactive and 12.6 µM (active) |
| Nc1c(C(=O)O)cnn1-c1ccccc1 | – | 11.2 µM (active) |
| Cc1ccc(N(C)C(=O)C2CCN(S(=O)(=O)c3ccc4c(c3)CCCN4C(=O)C3CCC3)CC2)cc1 | -11.8% (inactive) | – |
| C(=Nc1ccc(/C=C/c2ccnc3ccccc23)cc1)c1cc2c3c(c1)CCCN3CCC2 | -21.8% (inactive) | – |

| SMILES | activity change, negative = cytotoxicity | Potency |
| --- | --- | --- |
| Cc1cc(C)c(NC(=O)Cn2c(SCC(=O)NCc3ccccc3)nc3ccccc32)c(C)c1 | 1.54% (inactive) | – |
| ClC/C=C/C[n+]1ccccc1Cl | -6.94% (inactive) | – |
| CCOC(=O)Nc1ccc(S(=O)(=O)N(C)C(C)C)cc1 | 0.514% (inactive) | – |
| Cc1ccc(C(=O)Nc2ccc(C(=O)O)cc2)cc1S(=O)(=O)Nc1ccccc1 | 3.73% (inactive) | – |
| CC(=O)c1cc(CN2CCC(C(=O)Nc3cccc(-c4cscn4)c3)CC2)cs1 | -31.8% (inactive) | – |
| COc1ccc(CNC(=O)C2=Cc3cccc(OC)c3OC2)cc1OC | 6.48% (inactive) | – |
| O=c1n(Cc2cccc(C(F)(F)F)c2)c2ccccc2c2nc(-c3ccccc3)nn12 | -19.5% (inactive) | – |
| COc1ccc(NC(=O)C(=O)NCc2ccco2)cc1 | 7.02% (inactive) | – |
| N#CCC(=O)N/N=C/c1cn(Cc2ccc3ccccc3c2)c2ccccc12 | – | 3.55 µM (active) |
| CC1CCC2(CC1)N=C(c1ccccc1)C(=O)N2CC(=O)Nc1ccc(F)c(Cl)c1 (stereo not drawn) | -29.1% (inactive) | – |
| Cc1nc2c(c(C)nn2-c2ccccc2)c(C)c1CCC(=O)NCCc1ccc(Cl)cc1 | 0.163% (inactive) | – |
| COc1cccc(CN(C)CC(O)COC(c2ccccc2)c2ccccc2C)c1 (stereo not drawn) | -80.7% (inactive) | – |
| CCN(C(=O)Cn1c(=O)nc(-c2ccccc2)c2cc(Cl)ccc21)c1cccc(C)c1 | 6.33% (inactive) | – |
| O=C(c1cnn2c1NC(=C1CC1)C=C2C(F)F)N1CCc2ccccc2C1 | -9.79% (inactive) | – |
| O=C(Nc1ccc(Br)cn1)c1ccc([N+](=O)[O-])o1 | – | 17.8 µM (active) |
| Cc1nc2c(OCc3ccc(Cl)cc3)cccn2c1N(C)Cc1cccs1 | -61.6% (inactive) | – |
| CCCN1C(=O)C(O)(CC(=O)c2ccc(CC)cc2)c2cc(Br)ccc21 (stereo not drawn) | -103% (inactive) | – |
| CCOC(=O)c1ccc(NC(=O)CC2C(=O)N(c3ccccc3)C(=O)N2Cc2cccs2)cc1 (stereo not drawn) | -9.2% (inactive) | – |
| Brc1ccc2c(c1)NC(c1cccnc1)=NC(c1ccccc1)=N2 | -0.338% (inactive) | – |
| Cc1nnc(NC(=O)CSc2nccn2-c2cccc(C)c2C)s1 | -20.3% (inactive) | – |
| NC(c1csc(NC(=O)Nc2cccc(C(F)(F)F)c2)n1)C1CCCCC1 (stereo not drawn) | – | 8.91 µM (active) |
| O=C(c1ccc2ccccc2n1)N1CCN(c2ccccc2Cl)CC1 | -2.3% (inactive) | – |
| CN(NC(=O)c1ccccc1F)c1nc(C(F)(F)F)nc2ccccc12 | -1.05% (inactive) | – |
| COC(=O)c1ccc(Cn2c(SCC(=O)N(C)c3ccccc3)nc3ccccc32)cc1 | -22% (inactive) | – |
